Source: PubChem BioAssay AID492997 (Johns Hopkins Ion Channel Center, 2010)
Out of some 4,900 compounds screened, about 2,000 (41%) were called active.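 How the source made its calls: active means thallium signal drop beyond 5 SD of the untreated control mean, on both duplicate plates; inactive means the rest.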 The set was probably picked from earlier hits. The list is a sample of the results.

Test: thallium flux in non-induced HEK293 cells, confirmation, counter-screen for KCNK9 inhibitor project, cell-based, second counter screen, non-induced KCNK9-HEK293 (AID 492997);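 on inhibition: plate controls were buffer only IC0 wells for no effect and SID17386958 at its maximal inhibitory level for full effect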
Conditions: non-induced KCNK9-HEK293, FluxOR thallium flux, at 10 µM; active compounds read high

Row | Compound | inhibition
1 | COc1ccc(C(C)=O)cc1COc1ccc(Cl)c(C)c1 | 37% (active)
2 | COc1ccc(-c2oc(/N=C/N3CCCC3)c(C#N)c2-c2ccc(OC)cc2)cc1 | inactive
3 | Cc1ccc(C(=O)c2c(NC(=O)c3ccccc3)sc(C)c2C)cc1 | inactive
4 | CCCCCCCCCCOC(=O)Cn1c(COc2ccc(C)cc2)[n+](C)c2ccccc21 | inactive
5 | Cc1cc(C=O)c(C)n1-c1ccc(NC2CCCCC2)c([N+](=O)[O-])c1 | 55% (active)
6 | CCOc1ccc2[nH]c(=O)c(CN(Cc3nnnn3CCc3ccccc3)CC3CCCO3)cc2c1 (stereo not drawn) | inactive
7 | Cc1ccc(CN(N=Nc2nonc2N)c2nonc2N)c(C)c1 | 43.5% (active)
8 | CSc1cccc(NC(=S)N(C(C)C)C(C)c2ccccn2)c1 (stereo not drawn) | 24.5% (active)
9 | Cc1ccccc1CSCCNC(=O)c1ccc(N(C)S(=O)(=O)c2ccccc2)cc1 | inactive
10 | COC(=O)c1cccc(C(=O)N2CCCC(Nc3ccc4c(c3)OCCO4)C2)c1 (stereo not drawn) | inactive
11 | Cc1ccc(SCC(=O)c2cc(C)c(OC(=S)N(C)C)c(C)c2)cc1 | 34% (active)
12 | Cc1[nH]c2ccccc2c1CCN(Cc1cccs1)C(=S)NC(C)(C)C | inactive
13 | CCCCC(=O)Nc1ccccc1N1CCN(c2ccc(F)cc2)CC1 | 43% (active)
14 | COc1cc(C2CC(=O)N3CN(Cc4ccccc4)CSC3=C2C#N)ccc1OCc1ccccc1 (stereo not drawn) | inactive
15 | CCOC(=O)N/N=C/c1cn(Cc2ccccc2Cl)c2ccccc12 | 25.5% (active)
16 | Cc1ccnc(N2CCN(C(=O)CSc3nc4ccccc4nc3N3CCCCC3)CC2)c1 | inactive
17 | COC(=O)c1sc(-c2ccc(C(C)(C)C)cc2)cc1NC(=O)/C=C/C(=O)O | inactive
18 | Cc1csc(Nc2ccc(Cl)cc2)[n+]1-c1ccc(Cl)cc1 | inactive
19 | CC1=NN(c2cccc(Cl)c2)C(=O)C12CC(C)=C(C)CS2 (stereo not drawn) | 40.5% (active)
20 | Cc1ccc(C)c(NC(=S)NNC(=S)Nc2ccc(C(C)C)cc2)c1 | inactive
21 | CC(C)(C)C1CCC(C(=O)NCC(c2cccs2)N2CCOCC2)CC1 (stereo not drawn) | inactive
22 | Cc1cccc(N2CCN(C(=O)c3cccc(S(=O)(=O)N4CCc5ccccc5C4)c3)CC2C)c1 (stereo not drawn) | inactive
23 | CCn1cnc2scc(-c3ccc(C)c(C)c3)c2c1=O | inactive
24 | O=C(Cc1ccccc1)n1nc(-c2ccccc2)nc1NCc1ccco1 | 33% (active)
25 | O=C(NNc1ccccc1Cl)C(O)(c1cccc(C(F)(F)F)c1)c1cccc(C(F)(F)F)c1 | inactive

Row | Compound | inhibition
26 | O=C(Nc1ccc(Oc2ccccc2)cc1)c1ccco1 | 39.5% (active)
27 | CCN(C(=O)COc1ccc(C(=O)c2ccccc2)cc1)c1ccccc1 | 29% (active)
28 | CCC1(C)Cc2c(sc3[nH]c(=S)n(Cc4ccccc4)c(=O)c23)CO1 (stereo not drawn) | inactive
29 | Clc1ccc(CSc2nnc(/C=C/c3ccccc3)o2)c(Cl)c1 | inactive
30 | O=[N+]([O-])c1ccc(N2CCN(CC(O)COc3ccccc3)CC2)cc1 (stereo not drawn) | inactive
31 | COc1ccc(OC)c(-c2csc(-c3cccs3)n2)c1 | 26.5% (active)
32 | Cc1onc(-c2ccc(Cl)cc2)c1-c1ccnn1S(=O)(=O)c1ccc(Cl)cc1 | 46.5% (active)
33 | Cc1ccc2c(c1)N(C(=O)CCC(=O)N1CCc3ccccc3C1)CCO2 | inactive
34 | CN(CCC(=O)Nc1cc(S(=O)(=O)N(C)C)ccc1Cl)CC(=O)Nc1ccc(F)cc1 | 42% (active)
35 | CCOC(=O)N1CCN(C(=O)COc2ccc3oc4c(c3c2)CCCC4)CC1 | inactive
36 | O=C(Nc1ccc2c(c1)CCC2)c1cccc(S(=O)(=O)Nc2ccccc2Cl)c1 | inactive
37 | Cc1cccc(NC(=O)N(Cc2cc3cc(C)cc(C)c3[nH]c2=O)CC2COCCO2)c1 (stereo not drawn) | inactive
38 | CCC(C)(C)n1nnnc1C(c1cccs1)N1CCN(c2nc3ccccc3s2)CC1 (stereo not drawn) | 34.5% (active)
39 | CC(C)(C)SCCSC1=CC(=O)CC(c2ccccc2)C1 (stereo not drawn) | inactive
40 | CC(C)(C)NC(=O)NC(=O)CN1CCC(Cc2ccccc2)CC1 | inactive
41 | Clc1ccc(COn2c(-c3ccc(Cl)cc3Cl)nc3ncccc32)cc1 | 45% (active)
42 | COc1ccc(NC(=O)CN(C)CC(=O)Nc2cccc(C(F)(F)F)c2)cc1 | inactive
43 | Cc1cccc2cc(CN(Cc3nnnn3Cc3ccccc3)C3CCCC3)c(=O)[nH]c12 | inactive
44 | CC(C)C(=O)Nc1cccc(NC(=S)NC(=O)C(c2ccccc2)c2ccccc2)c1 | 24% (active)
45 | CCCC1=Nc2cc(C(=O)NCc3ccco3)ccc2Sc2ccccc21 | 39.5% (active)
46 | Cc1ccc(-c2csc(NCCc3nc4cc(Cl)c(Cl)cc4n3CCOCCO)n2)cc1 | 36% (active)
47 | CCCCCCCCn1c2c(c(=N)c3c1CCC3)CCCC2 | 27% (active)
48 | O=C1CC(NNc2ccccc2)C(=O)N1c1cccc(Cl)c1 (stereo not drawn) | inactive
49 | Fc1ccc(Cn2nnnc2C(c2cccs2)N2CCCCCC2)cc1 (stereo not drawn) | 30.5% (active)
50 | COc1cccc(COC(=O)C2CCN(S(=O)(=O)c3ccc(Cl)cc3)CC2)c1OC | inactive

Row | Compound | inhibition
51 | O=C(COC(=O)c1c2c(nc3ccccc13)CCCC2)c1ccc(Br)s1 | 22.5% (active)
52 | N#Cc1nc(Cc2cccc3ccccc23)oc1NCc1ccc2c(c1)OCO2 | 53.5% (active)
53 | O=C(Oc1ccc(Br)cc1C(=S)N1CCOCC1)c1cccc([N+](=O)[O-])c1 | inactive
54 | O=C(NCc1ccccc1)C1=C[C@@H](C2CCCCC2)C[C@@H](OCc2ccc(CO)cc2)O1 | inactive
55 | O=C1N=C2SCCN2/C1=C\c1c(Cl)cccc1Cl | inactive
56 | CC(Oc1ccc2ccccc2c1)C(=O)NNC(=S)NC(=O)c1ccco1 (stereo not drawn) | inactive
57 | COC(=O)Cn1cnc2scc(-c3ccc(C)c(C)c3)c2c1=O | inactive
58 | CCCCCCCCCCOC(=O)Cn1c(COc2cccc(OC)c2)[n+](C)c2ccccc21 | 28% (active)
59 | Brc1ccc(C2CC(c3ccccc3)=Nc3ccccc3N2)cc1 (stereo not drawn) | 34.5% (active)
60 | COc1cccc(COc2ccc(N(C)S(=O)(=O)c3ccccc3)cc2)c1 | 49.5% (active)
61 | CCOc1ccc(C(C)C)cc1S(=O)(=O)n1nc(C)cc1C | 39.5% (active)
62 | COc1cc(NC(=S)NCCSc2ccc(C)cc2)cc(OC)c1 | 24% (active)
63 | CCCC(=O)n1nc(NCc2ccc(OC)cc2)nc1NCc1ccc(OC)cc1 | inactive
64 | COc1cccc(-c2cc3nc4c(c(N5CCC6(CC5)OCCO6)n3n2)CCCC4)c1 | 27% (active)
65 | COc1cc(Cl)c(S(=O)(=O)N2CCN(Cc3ccc4c(c3)OCO4)CC2)cc1Cl | inactive
66 | O=[N+]([O-])/C=C/c1ccc2c(ccn2Cc2ccccc2)c1 | 44.5% (active)
67 | Cc1cc(C)cc(OCC(=O)Nc2cc(NC(=O)COc3cc(C)cc(C)c3)cc(C(=O)O)c2)c1 | inactive
68 | CCOc1ccccc1NC(=O)C12CC3CC(C1)CC(c1ccc(C)cc1)(C3)C2 | inactive
69 | Cc1nc(N2CCN(c3ccccn3)CC2)c2c(C)c(C(=O)Nc3ccc(F)c(Cl)c3)sc2n1 | 24.5% (active)
70 | Cc1cccc(NC(=O)CN2CCCN(S(=O)(=O)c3ccc(Br)s3)CC2)c1 | 39.5% (active)
71 | Cc1ccc(C2=Nc3c(ccc4ccccc34)C(c3ccncc3)=NN2)cc1 | inactive
72 | COc1ccc([N+](=O)[O-])cc1-c1nc2ccccc2nc1-c1ccccc1 | 37% (active)
73 | COc1ccc(C(=O)C2CCCN(C(=O)c3cc(C)on3)C2)cc1F (stereo not drawn) | inactive
74 | CCCOc1ccc2c3c(c(=O)oc2c1OCCC)CCC3 | 48.5% (active)
75 | Cc1cc(Cl)ccc1C(=O)C1CCCN(C(=O)CCN2CCCO2)C1 (stereo not drawn) | inactive

Row | Compound | inhibition
76 | COc1ccc(C2CC(c3cccs3)=NN2c2ccccc2)cc1 (stereo not drawn) | 34% (active)
77 | COc1ccccc1C(c1nnnn1C(C)(C)C)N1CCN(Cc2ccccc2)CC1 (stereo not drawn) | 37.5% (active)
78 | O=C1c2ccccc2S(=O)(=O)N1CC(O)Cn1c2ccccc2c2ccccc21 (stereo not drawn) | inactive
79 | O=C(NCCCc1ccccc1)c1cc(COc2c(F)cccc2F)on1 | inactive
80 | CCCCCC(O)c1cccc(OCc2ccc3ccccc3n2)c1 (stereo not drawn) | 38.5% (active)
81 | O=C(Nc1cc(Cl)cc(Cl)c1)C(NCCCO)c1ccccc1 (stereo not drawn) | 29% (active)
82 | CCCCNC(=S)N/N=C1\CCCCc2ccccc21 | inactive
83 | O=C(C[C@H]1C(=O)N(c2ccc(F)c(F)c2)C[C@@H]1Cc1ccccc1)Nc1ccccc1 | 37% (active)
84 | Cc1ccc(C2=NN(C)c3nc4ccccc4n3C2)cc1 | inactive
85 | Oc1ccc(/C=N/Nc2nc(-c3ccccc3F)nc3ccccc23)c(O)c1 | 32% (active)
86 | Cc1cc(OC(C)C(=O)Nc2ccc(S(=O)(=O)Nc3onc(C)c3C)cc2)cc(C)c1Cl (stereo not drawn) | inactive
87 | C=CCN(N=Nc1cccc([N+](=O)[O-])c1)c1cccc([N+](=O)[O-])c1 | 39% (active)
88 | CCOc1cccc(OCCCOc2cccc3cccnc23)c1 | inactive
89 | COc1ccc(Nc2ncnc3sc(-c4ccccc4)cc23)c(OC)c1 | inactive
90 | COc1ccc(C(CCN(Cc2ccc(OC)c(OC)c2)C(=O)CCl)c2ccccc2)cc1 (stereo not drawn) | inactive
91 | Fc1cccc(Cl)c1CSc1ccc(-c2ccco2)nn1 | 32% (active)
92 | CN(C)S(=O)(=O)N1CCC(Oc2cccc(C(=O)NCCCC3CCCC3)c2)CC1 | inactive
93 | CN(c1ccccc1)S(=O)(=O)c1cccc(NC(=O)Cc2c(F)cccc2Cl)c1 | 23.5% (active)
94 | COc1ccc(C(=O)Nc2ccccc2C(=O)N/N=C/c2ccccc2OC)cc1 | 31% (active)
95 | O=C(Nc1nnc(SCc2ccc(Cl)cc2Cl)s1)C1COc2ccccc2O1 (stereo not drawn) | inactive
96 | Cc1ccc(NC2CCCN(C(=O)CCC3(C)CC3)C2)cc1C (stereo not drawn) | inactive
97 | Cc1c(C(=O)Nc2ccccn2)oc2ccc(Br)cc12 | 29.5% (active)
98 | Cc1cc(Oc2ccc(Cl)cc2)nc(SCC(=O)c2ccccc2)n1 | 28% (active)
